Measured values from PubChem BioAssay.
The source made the active and inactive calls.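 The calls were made as follows, unless noted: active = inhibition at or above 50% at 10 µM; inactive = inhibition below 50%.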

Tests used:
[1] = inhibitors of TNFa-induced NFkB p65 translocation, primary screen, imaging, HUVEC, MLSMR starter and 10KST1 sets (AID 438;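 active = inhibition above 20% together with a positive visual image hit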;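 also: compound added about 3h40 before a 20 min TNFalpha stimulation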;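 as to inhibition: signal is the nuclear over cytoplasmic p65 intensity ratio per well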); conditions: HUVEC TNFa-induced p65 nuclear translocation; cell count: measured here: nuclei count (cytotoxicity indicator), at 2.08 µM; inhibition: at 2 µM, stronger effect = higher value, 0% TNFa-plus-vehicle, 100% no-TNFa wells
[2] = inhibitors of mutant huntingtin aggregation, primary screen, imaging, exon1htt(103Q)mCFP cells, high-content imaging (AID 483;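 active = visual image review flags a hit and inhibition of aggregation exceeds 20%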;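 also: compound exposure lasted 3 days before fixation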;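 as to nuclei count: percent of the per-plate median nuclei count of sample wells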); conditions: exon1htt(103Q)mCFP cell line, aggregate imaging, at 2 µM; inhibition of aggregation: stronger effect = higher value; nuclei count: measured here: cell count, toxicity
[3] = inhibitors of E-selectin induction by TNFa, primary screen, imaging, HUVEC, immunofluorescence, MLSMR starter and 10KST1 sets (AID 487;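 active = visually confirmed hit in the image check and inhibition above 20%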;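 as to inhibition: signal is fraction of cell area covered by stained E-selectin grains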;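 as to nuclei count: 100% = median nuclei count of all wells on the same plate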); conditions: HUVEC TNFalpha-induced E-selectin immunofluorescence imaging, at 2 µM; inhibition: stronger effect = higher value; nuclei count: measured here: cell number, toxicity
[4] = target: Voltage-gated potassium channel subunit beta-2 (Rattus norvegicus) (UniProt P62483); experiment: KvBeta enzyme negative modulators, primary screen, biochemical, NADPH fluorescence (AID 622;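 active = fluorescence slope higher than the sample average by over 3 SD, cut at about -0.22 in these data, passing the limit was not always enough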;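 also: slope of raw intensity against log time taken from 70 to 1610 s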); conditions: recombinant KvBeta, 4-cyanobenzaldehyde reduction, at 10 µM, stronger effect = higher value
Sequence of Voltage-gated potassium channel subunit beta-2 (Rattus norvegicus) (P62483 whole entry, looked up): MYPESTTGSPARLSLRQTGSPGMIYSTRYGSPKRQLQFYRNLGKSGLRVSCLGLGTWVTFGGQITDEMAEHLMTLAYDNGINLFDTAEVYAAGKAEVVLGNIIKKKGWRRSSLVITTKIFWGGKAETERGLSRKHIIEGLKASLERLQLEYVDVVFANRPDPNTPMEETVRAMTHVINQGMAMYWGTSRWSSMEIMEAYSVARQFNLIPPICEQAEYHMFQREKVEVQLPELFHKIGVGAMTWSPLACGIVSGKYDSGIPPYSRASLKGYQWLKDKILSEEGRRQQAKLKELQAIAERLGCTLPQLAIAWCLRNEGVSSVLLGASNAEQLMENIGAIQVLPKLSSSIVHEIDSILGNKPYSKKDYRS

[5] = target: Voltage-gated potassium channel subunit beta-2 (Rattus norvegicus) (UniProt P62483); experiment: KvBeta positive modulators, primary screen, biochemical, NADPH fluorescence (AID 623;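 active = NADPH fluorescence slope more negative than the mean of all samples by about 3 SD, 99.7% confidence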;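 also: fluorescence intensity change per second fitted from 20 to 320 s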); conditions: Recombinant KvBeta, NADPH fluorescence decrease slope, 10 min; at 10 µM; stronger effect = lower value
[6] = target: Alpha-2C adrenergic receptor (Homo sapiens) (UniProt P18825); experiment: modulators of alpha2C/GIRK thallium flux, primary screen, cell-based, HEK293 alpha2C/GIRK1/2 (AID 624;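 active = fluorescence slope after compound addition differing from the mean of all screened samples at 99.7% confidence, in either direction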;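 also: slope of fluorescence ratio to pre-addition baseline per second over 15 to 24 s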); conditions: thallium flux BTC fluorescence, at 10 µM, actives lie on both sides
Sequence of Alpha-2C adrenergic receptor (Homo sapiens) (P18825 whole entry, looked up): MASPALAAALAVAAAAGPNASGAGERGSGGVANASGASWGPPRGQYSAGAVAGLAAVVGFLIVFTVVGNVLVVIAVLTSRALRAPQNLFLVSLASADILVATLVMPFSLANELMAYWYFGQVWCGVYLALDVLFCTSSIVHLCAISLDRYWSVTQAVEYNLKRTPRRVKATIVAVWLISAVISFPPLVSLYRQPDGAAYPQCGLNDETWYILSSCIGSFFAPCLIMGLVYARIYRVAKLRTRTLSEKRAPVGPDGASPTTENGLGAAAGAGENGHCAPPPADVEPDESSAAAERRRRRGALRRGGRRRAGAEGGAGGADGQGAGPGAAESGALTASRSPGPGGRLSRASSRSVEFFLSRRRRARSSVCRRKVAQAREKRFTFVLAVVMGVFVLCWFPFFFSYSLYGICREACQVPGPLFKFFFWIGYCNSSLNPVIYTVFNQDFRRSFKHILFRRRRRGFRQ

[7] = inhibitors of Sendai virus-induced IRF3 signaling, primary screen, TLR/RLR signaling modifier project, cell-based, Sendai virus stimulus, luciferase, 10K MLSCN set (AID 602276); conditions: HEK293 RL24 IRF3 luciferase reporter, at 10 µM, stronger effect = higher value;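 also: firefly luciferase from ISG56 promoter only with Renilla not read in this screen; 0% = Sendai virus plus DMSO and 100% = medium plus DMSO without virus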
[8] = inhibitors of poly I:C-induced TLR3 signaling, primary screen, cell-based, poly I:C stimulus, luciferase, 10K MLSCN set (AID 602277;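 active = inhibition of the reporter signal at or above 50%; inactive = inhibition below 50%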); conditions: HEK293-TLR3 RL24 IRF3 luciferase reporter, at 10 µM, stronger effect = higher value

Row | SMILES | cell count [1] | inhibition [1] | inhibition of aggregation [2] | nuclei count [2] [%] | inhibition [3] | nuclei count [3] [%] | fluorescence slope [4] | NADPH fluorescence slope [5] | slope [6] | inhibition [7] | inhibition [8]
1 | CC(=O)NC(Cc1cc(C)ccc1C)C(=O)N1CCN(C(=O)Nc2ccc(C(C)=O)cc2)CC1 (stereo unspecified) | 324 | -2.1% (inactive) | -26% (inactive) | 106 | -23.1% (inactive) | 99.8 | -0.378 (inactive) | -4.4e-05 (inactive) | 0.00656 (inactive) | 2.34% (inactive) | -13% (inactive)
2 | Cc1cc(=O)n2nc(N3CCCC(C(=O)N4CCN(C)CC4)C3)sc2n1 (stereo unspecified) | 465 | -0.8% (inactive) | 19.6% (inactive) | 92.4 | -186% (inactive) | 126 | -0.313 (inactive) | -3.4e-05 (inactive) | 0.00576 (inactive) | -7.33% (inactive) | 5.83% (inactive)
3 | COc1ccc(OC)c(NC(=O)CSc2nnc(Cc3cccn3C)n2-c2ccc(F)cc2)c1 | 671 | -3.4% (inactive) | 14.8% (inactive) | 86.6 | -40.2% (inactive) | 106 | -0.609 (inactive) | 1.6e-05 (inactive) | 0.00527 (inactive) | 19.4% (inactive) | 30.1% (inactive)
4 | COc1ccc(C(=O)CN2C3=NCCCN3c3ccccc32)cc1OC | 335 | -3.1% (inactive) | -14.2% (inactive) | 76.5 | 22.7% (inactive) | 93.6 | -0.475 (inactive) | -4.1e-05 (inactive) | 0.00312 (inactive) | 10.4% (inactive) | 28.8% (inactive)
5 | N#Cc1nc(COc2ccccc2)oc1NCCCn1ccnc1 | 371 | 5.2% (inactive) | 0.8% (inactive) | 95.5 | 6.7% (inactive) | 90.9 | -0.629 (inactive) | -1.3e-05 (inactive) | 0.00641 (inactive) | -11.6% (inactive) | -1.22% (inactive)
6 | O=C(COC(=O)c1cnccn1)c1ccc(OC(=O)c2ccccc2)cc1 | 214 | -7.5% (inactive) | 21.7% (inactive) | 95.2 | -170% (inactive) | 132 | -0.359 (inactive) | -6.1e-05 (inactive) | 0.00809 (inactive) | 18.9% (inactive) | 35.6% (inactive)
7 | CC1(C)CC(=O)c2sc(NS(C)(=O)=O)nc2C1 | 638 | -10.5% (inactive) | -16.8% (inactive) | 104 | -56.1% (inactive) | 106 | -0.533 (inactive) | -4.4e-05 (inactive) | 0.00519 (inactive) | 18.2% (inactive) | 27.8% (inactive)
8 | Cc1cccc(N2CCN(C(=O)C3CCCN(S(=O)(=O)c4c(C)noc4C)C3)CC2)c1C (stereo unspecified) | 599 | -2.3% (inactive) | -11.6% (inactive) | 102 | -85.1% (inactive) | 125 | -0.571 (inactive) | -2.7e-05 (inactive) | 0.00588 (inactive) | 8.68% (inactive) | 1.25% (inactive)
9 | COCCCNC(=O)C1CCN(C(=O)Nc2ccc(Cl)cc2)CC1 | 577 | 5% (inactive) | 18.9% (inactive) | 96.2 | 33.6% (inactive) | 82.1 | -0.457 (inactive) | 1.1e-05 (inactive) | 0.00588 (inactive) | 11.2% (inactive) | 34.3% (inactive)
10 | CC(=O)c1cc(-c2ccc(F)cc2)n(CCC(=O)Nc2cc(C)[nH]n2)c1C | 360 | 0% (inactive) | -4.1% (inactive) | 102 | 0% (inactive) | 118 | -0.507 (inactive) | -3.1e-05 (inactive) | 0.00525 (inactive) | 4.04% (inactive) | 25.9% (inactive)
11 | CC1CN(Cc2nc3c(c(=O)[nH]c(=O)n3C)n2CC(N)=O)CC(C)O1 (stereo unspecified) | 780 | -7.4% (inactive) | -1.9% (inactive) | 112 | -33% (inactive) | 111 | -0.567 (inactive) | -3.9e-05 (inactive) | 0.00597 (inactive) | 12.8% (inactive) | 20.4% (inactive)
12 | Cc1cc(C)c2c(n1)nn1c(N3CCN(c4cccc(Cl)c4)CC3)cc(C)nc21 | 458 | -7.1% (inactive) | 3.7% (inactive) | 97.9 | -60.1% (inactive) | 130 | -0.303 (inactive) | 1.1e-05 (inactive) | 0.00567 (inactive) | 9.81% (inactive) | 21.4% (inactive)
13 | CCOC(=O)c1c(C)[nH]c(C(=O)Cn2c(=O)oc3ccccc32)c1C | 256 | 7.6% (inactive) | 17.3% (inactive) | 97.3 | 31.3% (inactive) | 98.7 | -0.285 (inactive) | -6.3e-06 (inactive) | 0.00653 (inactive) | -8.59% (inactive) | -12.4% (inactive)
14 | Cc1ccc(Br)cc1S(=O)(=O)N1CCN(c2ccccc2)CC1 | 391 | -2.2% (inactive) | -16% (inactive) | 108 | -51.5% (inactive) | 129 | -0.463 (inactive) | -1.8e-05 (inactive) | 0.0036 (inactive) | 5.17% (inactive) | 31.3% (inactive)
15 | COc1ccc(C(=O)N(CCN2CCOCC2)CC(=O)NC2CCCC2)cc1OC | 402 | 0.5% (inactive) | -20.8% (inactive) | 108 | -41.4% (inactive) | 109 | -0.597 (inactive) | -5.3e-05 (inactive) | 0.00354 (inactive) | -8.79% (inactive) | -6.82% (inactive)
16 | CC(CCC(=O)Nc1nncs1)C(=O)O (stereo unspecified) | 527 | -0.8% (inactive) | 1.4% (inactive) | 97 | -52.1% (inactive) | 123 | -0.535 (inactive) | -5.2e-05 (inactive) | 0.00611 (inactive) | 9.72% (inactive) | 20.3% (inactive)
17 | COc1ccc(-n2nnnc2SCC(=O)N2CCOCC2)cc1 | 788 | 2.8% (inactive) | 9.1% (inactive) | 85.7 | -9.3% (inactive) | 114 | -0.525 (inactive) | -4.9e-05 (inactive) | 0.00627 (inactive) | 2.03% (inactive) | -10.7% (inactive)
18 | O=C(O)CN1C(=O)CNC1=O | 249 | 8.5% (inactive) | -1.9% (inactive) | 60.7 | -66.2% (inactive) | 119 | -0.519 (inactive) | 9.8e-06 (inactive) | 0.00529 (inactive) | 3.07% (inactive) | 24% (inactive)
19 | CCOC(=O)c1cc2sccc2n1Cc1ccccc1 | 417 | 7.3% (inactive) | -5.2% (inactive) | 101 | -147% (inactive) | 99.7 | -0.598 (inactive) | -9.9e-06 (inactive) | 0.00361 (inactive) | -10.3% (inactive) | -7.29% (inactive)
20 | CCOc1ccc(N(CC(=O)NC2CCCCC2)S(=O)(=O)c2c(C)noc2C)cc1 | 710 | -2.8% (inactive) | 33.7% (inactive) | 117 | -52.9% (inactive) | 112 | -0.616 (inactive) | -2.8e-05 (inactive) | 0.00737 (inactive) | -0.99% (inactive) | 17.1% (inactive)
21 | CCOC(=O)c1cc2sc(C)cc2n1C(C)C(=O)OCC (stereo unspecified) | 291 | 0.5% (inactive) | -7% (inactive) | 106 | -48.6% (inactive) | 123 | -0.607 (inactive) | -3.9e-05 (inactive) | 0.00348 (inactive) | 18.2% (inactive) | 20.3% (inactive)
22 | COc1cccc(C2CC(=O)Nc3cc4c(cc32)OCCO4)c1OC(C)C (stereo unspecified) | 556 | 1.9% (inactive) | 7.2% (inactive) | 119 | -18.7% (inactive) | 104 | -0.497 (inactive) | -6e-05 (inactive) | 0.00619 (inactive) | 9.49% (inactive) | 17.8% (inactive)
23 | CCc1ccc(NC(=O)c2cccnc2)cc1 | 337 | -3.8% (inactive) | 23.7% (inactive) | 88 | -14.1% (inactive) | 110 | -0.429 (inactive) | -2.2e-05 (inactive) | 0.00479 (inactive) | -27% (inactive) | -80.3% (inactive)
24 | COc1ccccc1N1CCN(C(=O)C2CCCO2)CC1 (stereo unspecified) | 405 | 2.5% (inactive) | -0.1% (inactive) | 124 | -14.4% (inactive) | 102 | -0.442 (inactive) | -8.7e-05 (inactive) | 0.0058 (inactive) | 11.6% (inactive) | 24.6% (inactive)
25 | Cc1ccc(-n2c3c(cc(C(=O)NC4CCSC4=O)c2=O)C(=O)CC(C)(C)C3)cc1 (stereo unspecified) | 294 | 7.2% (inactive) | 7% (inactive) | 100 | -48.3% (inactive) | 97.9 | -0.458 (inactive) | -8.6e-06 (inactive) | 0.00353 (inactive) | -0.246% (inactive) | 38.6% (inactive)
26 | CC(C)(C)C1CCc2[nH]nc(C(=O)O)c2C1 (stereo unspecified) | 814 | -2.8% (inactive) | 0% (inactive) | 104 | 2% (inactive) | 121 | -0.607 (inactive) | 1.9e-05 (inactive) | 0.00808 (inactive) | 12.4% (inactive) | 16% (inactive)
